# A selection: hits, their analogues and other compounds. The true share with any hit is near 1.5%.
# RAD54 inh: blocks human RAD54 Holliday junction branch migration; Q92698; FAM/BHQ fluorescence; inhibition, % at 10.4 µM; actives 0.14% (n = 360,000);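 active means mean normalized replicate activity at least 40 and at least half of replicates scoring 40 or more; inconclusive means only one of the two criteria met; inactive means mean below 40 and under half of replicates reaching 40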;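 further: inhibitors cause a drop in the FAM fluorescence signal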
# Target sequence (Q92698 whole entry, looked up): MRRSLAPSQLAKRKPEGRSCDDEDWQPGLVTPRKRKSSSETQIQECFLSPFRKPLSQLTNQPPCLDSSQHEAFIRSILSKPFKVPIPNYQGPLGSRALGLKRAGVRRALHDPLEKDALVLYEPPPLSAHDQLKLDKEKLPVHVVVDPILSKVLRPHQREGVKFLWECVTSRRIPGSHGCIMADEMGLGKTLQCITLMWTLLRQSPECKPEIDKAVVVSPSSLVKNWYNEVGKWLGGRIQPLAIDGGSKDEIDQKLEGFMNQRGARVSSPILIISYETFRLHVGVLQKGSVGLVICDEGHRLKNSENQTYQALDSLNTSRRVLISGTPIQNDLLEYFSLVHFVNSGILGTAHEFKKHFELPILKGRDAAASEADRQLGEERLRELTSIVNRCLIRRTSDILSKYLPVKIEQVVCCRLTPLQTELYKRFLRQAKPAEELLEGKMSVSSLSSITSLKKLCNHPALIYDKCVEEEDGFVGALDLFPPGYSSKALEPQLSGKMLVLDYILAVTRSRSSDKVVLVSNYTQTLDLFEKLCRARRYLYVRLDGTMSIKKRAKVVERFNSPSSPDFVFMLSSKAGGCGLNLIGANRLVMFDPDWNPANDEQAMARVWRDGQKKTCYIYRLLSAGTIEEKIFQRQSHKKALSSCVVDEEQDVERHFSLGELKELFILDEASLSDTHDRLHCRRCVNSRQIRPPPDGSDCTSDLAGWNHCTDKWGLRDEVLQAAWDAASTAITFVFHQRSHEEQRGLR
# dFosB act-1: activators of mouse delta FosB homodimer; P13346; purified delta FosB, TAMRA-CDK5 oligo fluorescence polarization; percent of positive-control signal above neutral wells; activation, % at 25 µM; actives 0.99% (n = 340,000); AID 493131;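 active means mean activation above about 17%, with every replicate also reaching it, limit read from the data, passing the limit was not always enough; inconclusive means only one of the two conditions met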
# RAD52 anneal inh: RAD52 (human) annealing inhibition; recombinant RAD52 DNA annealing, FRET fluorescence; inhibition, % at 18.7 µM; actives 0.46% (n = 360,000); AID 651710;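 active means every replicate showing at least 50% inhibition; inconclusive means mean inhibition at least 50% but not in every replicate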
# PvdQ inh: blocks Pseudomonas aeruginosa PvdQ acylase activity; purified PvdQ acylase, fluorescence plate reader; actives 0.063% (n = 340,000); AID 488965; inhibition, % at 10 µM; in the data active means inhibition above about 30%, passing the limit was not always enough; inconclusive means no clear call, values can overlap the other calls
# CFTR F508del cor: CFTR F508del correction in bronchial cells. CFBE cells, YFP halide quenching; stimulated with forskolin plus potentiator P3; % fluorescence drop versus neutral controls. activity (quench increase), % at 7.58 µM. actives 0.36% (n = 350,000);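 active means mean added fluorescence quench of at least 8% versus neutral control, with both replicates also reaching 8%; inconclusive means only one of the mean or replicate conditions met; inactive means mean below 8% and not both replicates reaching 8%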;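 further: cells transiently co-express mutant CFTR-F508del with the halide-sensitive YFP; corrector assay measuring rescue of mutant channel to the surface after 24 h compound exposure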
# N-glyco inh: blocks N-linked glycosylation in D54 reporter cells. actives 0.23% (n = 360,000). D54 ERlucT glycosylation luciferase reporter, 24 h; percent of 100 nM tunicamycin response. reporter increase, % at 12.5 µM;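 active means mean luciferase reporter signal, scaled so untreated is 0 and the glycosylation-blocking control 100, at or above a set limit in every replicate; inconclusive means mean reaches the limit but not every replicate does; inactive means mean below the limit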;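 further: luciferase carries N-glycosylation sites so blocking glycosylation raises the light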
# dFosB act-2: delta FosB (mouse) homodimer activation; purified delta FosB, TAMRA-CDK5 oligo fluorescence polarization; normalised: neutral wells 0, positive control 100; activation, % at 24.9 µM; AID 588690; 2,400 tested, under 10 active; shares compounds with dFosB act-1;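 active means highest replicate activation at or above 34% and every replicate reaching that threshold; inconclusive means meets only one of the two criteria; inactive means meets neither criterion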;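 further: higher polarization means more probe DNA bound by delta FosB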
# A number is an active result; i = inactive; ? = inconclusive; nt = no result given.
SMILES,RAD54 inh,dFosB act-1,RAD52 anneal inh,PvdQ inh,CFTR F508del cor,N-glyco inh,dFosB act-2
O=C(Nc1ccccc1F)N[C@H]1CC[C@H](CCNC(=O)C2CCC2)O[C@@H]1CO,i,nt,i,nt,i,nt,nt
CCC(=O)NC(c1ccc(Cl)cc1Cl)c1ccc2cccnc2c1O (stereo unspecified),i,i,i,i,i,i,nt
CCOc1cc2[nH]c(=S)n(Cc3ccc(C)o3)c(=O)c2cc1OCC,i,34,i,i,i,i,i
O=C(NCC[C@@H]1CC[C@H](NC(=O)C2CCC2)[C@@H](CO)O1)c1cc(Cl)cc(Cl)c1,i,nt,i,nt,i,nt,nt
Cc1ccc(NC(=O)Cn2nnc(C(=O)Nc3ccc(C)c(C)c3)c2N)cc1,nt,120,nt,i,nt,i,i
COc1cccc(NC(=S)N2CCc3cc(OC)c(OC)cc3C2COc2ccc3c(C)cc(=O)oc3c2)c1 (stereo unspecified),i,65,nt,i,nt,i,i
COc1ccc2c3c([nH]c2c1)[C@H](CO)N(C(=O)C1CCOCC1)CC31CN(Cc2nccs2)C1,nt,nt,i,nt,i,nt,nt
CNC[C@H]1Oc2ccc(NC(=O)NC(C)C)cc2C(=O)N([C@@H](C)CO)C[C@H]1C,i,nt,i,nt,i,nt,nt
CN(C)c1ccc(-c2cc(O)c3ncccc3c2)cc1,i,i,i,i,i,i,nt
Cc1ccc(-c2csc(/C=C3\SC(C)C(=O)N3CC(=O)Nc3ccccc3F)n2)cc1 (stereo unspecified),i,18,i,i,i,i,i
O=C(Nc1ccccc1Cl)N(Cc1nc2ccccc2c(=O)[nH]1)Cc1cccs1,nt,33,nt,i,nt,i,i
C[C@@H]1CN([C@H](C)CO)C(=O)c2cc(NC(=O)c3ccccc3)ccc2O[C@@H](C)CCCCO[C@@H]1CN(C)C(=O)Nc1cccc2ccccc12,i,nt,i,nt,i,nt,nt
O=C(NCc1ccc(F)cc1)C1CCCN(c2nc3ccsc3c(=O)s2)C1 (stereo unspecified),nt,75,i,i,i,i,i
O=C(COc1coc(CN2CCCc3ccccc32)cc1=O)Nc1ccc([N+](=O)[O-])cc1,i,28,i,i,i,i,i
COc1cc(OC)c(-c2nc(-c3ccncc3)no2)cc1OC,i,21,i,i,i,i,i
Cc1ccc(-c2cc(C(=O)N/N=C/c3c(C)nn(C)c3C)c3ccccc3n2)cc1C,i,43,nt,i,nt,i,i
O=C(N/N=C/c1ccc(OC(=O)c2ccc(Br)cc2)cc1)c1ccncc1,nt,90.1,i,i,i,i,i
O=C(COc1ccc(Cl)cc1Cl)Nc1ccc(-c2ccc(N3CCOCC3)nn2)cc1,i,42,i,i,i,i,i
CCOc1ccc(-c2c(C(=O)N/N=C/c3ccc(Cl)cc3)nnn2-c2nonc2N)cc1,i,44.9,i,i,i,i,i
CO[C@@H]1CN(C)C(=O)c2cc(NC(=O)NC(C)C)ccc2OC[C@H](C)NC[C@@H]1C,i,nt,nt,nt,i,nt,nt
Oc1ccc(/C=N/Nc2cc(N3CCCC3)nc(N3CCCC3)n2)cc1,i,i,nt,i,nt,i,nt
O=C(NN=Cc1ccc2c(c1)OCO2)c1ccccc1,i,i,i,i,i,i,nt
O=C(N/N=C/c1ccc(OC(=O)c2ccco2)cc1)c1ccncc1,i,i,i,i,i,i,nt
CC(c1ccccc1)N(NC(=O)C(O)(c1ccccc1)c1ccccc1)C(=O)c1ccccc1 (stereo unspecified),i,38,i,i,i,i,i
O=C(NCc1ccc2c(c1)OCO2)C1CCN(C(=O)Nc2ccc(Cl)cc2)CC1,i,20,nt,i,nt,i,i
SMILES,RAD54 inh,dFosB act-1,RAD52 anneal inh,PvdQ inh,CFTR F508del cor,N-glyco inh,dFosB act-2
C[C@H](CO)N1C[C@H](C)[C@@H](CN(C)Cc2ccc(C(=O)Nc3ccccc3N)cc2)Oc2ccc(NC(=O)Cc3ccccc3)cc2CC1=O,nt,nt,i,nt,i,nt,nt
COc1cc(OC)c(N(C)S(=O)(=O)c2cccc(C(=O)Nc3nnc(C4CC4)s3)c2)cc1Cl,nt,63,i,i,i,i,i
CO[C@H]1CN(C)C(=O)c2ccc(NC(=O)c3cc(C)on3)cc2OC[C@H](C)N(C(C)=O)C[C@H]1C,i,nt,i,nt,i,nt,nt
CCOc1ccc(-c2c(C(=O)N/N=C/c3ccc(C)s3)nnn2-c2nonc2N)cc1,i,57.8,nt,i,nt,i,i
CNC[C@H]1Oc2ccc(NS(=O)(=O)c3ccc(F)cc3)cc2C(=O)N([C@@H](C)CO)C[C@H]1C,i,nt,i,nt,i,nt,nt
CNc1nc(N/N=C/c2cc3c(cc2[N+](=O)[O-])OCO3)nc(Nc2ccccc2)n1,nt,55.4,i,i,i,i,i
C[C@H](CO)N1C[C@H](C)[C@@H](CN(C)S(=O)(=O)c2cn(C)cn2)Oc2ccc(NC(=O)Nc3ccc(F)cc3)cc2CC1=O,nt,nt,nt,nt,i,nt,nt
Nc1ccccc1SC1CC(=O)N(c2ccc(Cl)c(Cl)c2)C1=O (stereo unspecified),i,27,i,i,i,i,i
CC(C)NC(=O)N1C[C@H]2[C@@H](c3ccccc31)[C@H](CO)N2C(=O)c1ccncc1,i,nt,i,nt,i,nt,nt
COc1ccc2c3c([nH]c2c1)[C@@H](CO)N(C(=O)CN1CCOCC1)CC31CN(C(=O)NC(C)C)C1,nt,nt,nt,nt,i,nt,nt
Cc1ccc(NC(=O)c2cc(S(=O)(=O)N3CCCCC3)ccc2N2CCOCC2)cc1S(=O)(=O)N(C)C,i,i,i,i,i,i,nt
O=C(CN1CCN(S(=O)(=O)c2ccc(Cl)c(Cl)c2)CC1)N1CCCCC1,i,i,i,i,i,i,nt
Cc1ccc(S(=O)(=O)NC[C@H]2CC[C@@H]3[C@@H](CN3Cc3cc(-c4ccccc4)on3)O2)cc1,nt,nt,i,nt,i,nt,nt
COc1ccc(/C=N\NC(=O)c2ccccc2F)cc1COc1ccc(F)cc1F,i,i,i,i,i,i,nt
O=C(NN=Cc1c(O)ccc2ccccc12)c1ccncc1,nt,i,i,i,i,i,nt
Cc1onc(-c2ccccc2)c1C(=O)NC(=S)NNC(=O)c1cc(-c2ccc(F)cc2)n[nH]1,i,29,i,i,i,i,i
CCn1c(SCc2nc3ccccc3c(=O)[nH]2)nc2ccccc2c1=O,i,i,nt,i,nt,i,nt
CCCN(C)C[C@H]1Oc2cc(C#CC(C)(C)O)ccc2S(=O)(=O)N([C@H](C)CO)C[C@H]1C,i,nt,i,nt,i,nt,nt
O=C(Cc1cccnc1)N1[C@H](CO)[C@H](c2ccccc2)[C@@H]1CNCC1CCC1,i,nt,i,nt,i,nt,nt
OC(CNCCc1ccccc1)COc1ccc(OCC(O)CNCCc2ccccc2)cc1 (stereo unspecified),i,19,i,i,i,i,i
Cc1nc2ccc(NC(=O)c3cccs3)cc2s1,i,i,i,i,i,i,nt
Cc1cnc(C(=O)N2CCN(S(=O)(=O)c3ccc(F)c(F)c3F)CC2)cn1,i,19,i,i,i,i,i
O=C(CSc1nc2cc(Cl)c(Cl)cc2[nH]1)c1ccc2c(c1)OCO2,i,28.1,i,i,i,i,i
Cc1ccc(NC(=O)Cn2c(=O)c3cccn3c3ccccc32)c(C)c1,i,46,i,i,i,i,i
COC(=O)c1ccc2c(c1)C(C)(C)C(/C=C/c1ccc(O)cc1)=[N+]2C,nt,119,nt,i,nt,i,i

# Screens from PubChem BioAssay.
